Among the data in PubChem BioAssay (NCI) are growth values, retold here.

Several values for one entry are separate records, joined by “and”; a condition that tells them apart may be missing. Equal entries are not always repeated. About 83,000 compounds went through this panel and 20% of them were active in at least one assay; those are over-represented in the sample as a whole.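 Cells were grown in 96-well plates and exposed to the test compound at a single concentration for 48 hours; results are reported as percent growth, with values below 10 considered active.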 Unmarked numbers belong to inactive results. Activity calls are given as the source filed them.

The subject of this assay is MDA-MB-468 breast. Put plainly: NCI-60 one-dose screen, 48 h (100 = growth as untreated, 0 = no growth, -100 = all killed). Particulars: 10 µM unless noted.
Consider `Cc1cnc(N)nc1OCC(C)(C)CNC(=O)c1cccc(-c2ccc(S(=O)(=O)Nc3ccc4c(c3)N(C(=O)C3CC3)CCC4)cc2)c1`, for which the growth was 22.6%.
Turning to `CCOC(=O)c1cnc2c(-c3ccc(Cl)c(Cl)c3)cnn2c1`, the growth is 85.4%.
Take `C[C@@H](c1ccccc1)[C@@H](C(=O)O)c1ccccc1`: the growth is 96.7%.
`Cc1cc(N2CCN(C)CC2)nc(NCc2cc(Nc3ccnc4cc(Cl)ccc34)ccc2F)n1`: the growth was -60.4% (active).
`O=C(CSc1ncccc1C(=O)O)Nc1ccc(Oc2ccccc2)cc1`: the growth was 101%.
`C=CCn1c(SCC(=O)Nc2ccc(C(=O)/C=C/c3cc(OC)c(OC)c(OC)c3)cc2)nnc1-c1cc(OC)c(OC)c(OC)c1`: the growth was 26.1%.
The figure for `Cc1cc2c(-c3nc4ccccc4[nH]3)c(O)c(O)cc2c(O)c1-c1c(C)cc2c(-c3nc4ccccc4[nH]3)c(O)c(O)cc2c1O` is -18.3% (active).
As to `COc1cc(/C=C/C(=O)C2=C(/C=C/c3ccc(O)c(OC)c3)NC(=O)NC2c2ccc(O)c(OC)c2)ccc1O` (stereo unspecified), the growth is 88.7%.
For the compound `FCc1nc2nc(Cl)c(Cl)nc2[nH]1`, the growth was 93.2%.
To `O=[N+]([O-])c1ccc(/C=N\NC(=S)Nc2ccc(F)cc2)cc1` belongs 104% and 101%; to `Cc1cc(C(=O)O)c(C)cc1C(=O)O`, 96.6%; to `COc1cc(C)cc2oc3oc(=O)c(C(=O)c4cc5cc(Br)ccc5o4)cc3c(=O)c12`, 107%.
For the compound `CNC(=O)c1cc(Oc2ccc(NC(=O)c3[nH]c(SC)nc3-c3ccc(F)cc3)cc2)ccn1`, the growth is 70.9%.
To `Cc1cc(O)c2c(c1)C(=O)c1cc(O)cc(O)c1C2=O` belongs 73.2%; to `Nc1ccc2c3c(cccc13)-c1ccccc1-2`, 88.6%.
To `N#C/C(=C\c1ccc(Br)cc1)n1nnc2cc(Cl)c(Cl)cc21` belongs -5.24% (active); to `N#C/C(=C\c1ccc(Br)cc1)n1nnc2ccccc21`, 6.92% (active).
On to `Cc1cc2nc(CC(=O)c3ccccc3)c(=O)[nH]c2cc1C`, for which the growth was 103%.
The figure for `COC(=O)c1nc(-c2ccccc2)oc1S(=O)(=O)N(C)CCO` is 6.31% (active).
`CCCCn1c(=O)c(/C=C/C(=O)/C=C/c2ccc(OC)cc2)cc2cc(Cl)ccc21`: the growth is 86.1%.
To `COC(=O)[C@]1(C)CC[C@]2(C)CC[C@]3(C)C(=CC(=O)[C@@H]4[C@@]5(C)CCC(=O)NC(C)(C)[C@@H]5CC[C@]43C)[C@@H]2C1` belongs -49.5% [100 µM] (active); to `O=c1c2c(c3ccccc3n1-c1ccccc1)NC(=S)NC2c1ccc(Cl)cc1` (stereo unspecified), 115%; to `O=c1c2cc(-c3ccccc3)sc2nc2sc(-c3ccccc3)nn12`, 101%.
To `Oc1ccc2ccccc2c1/C=N\Nc1ccccn1` belongs -19.3% (active); to `CN(C)c1ccc(NC(=O)c2ccc(/C=C/C(=O)c3ncc[nH]3)cc2)cc1`, 45.6%.
The figure for `Cc1ccc(S(=O)(=O)N2C/C(=C\c3cc(F)cc(F)c3)C(=O)/C(=C/c3cc(F)cc(F)c3)C2)cc1` is -43.3% (active).
